# Source: PubChem BioAssay
# The source made the active and inactive calls.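 How the source made its calls, unless noted: active means inhibition at or above 50% at 10 µM; inactive means inhibition below 50%.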
# Legend:
# [1] = inhibitors of TNFa-induced NFkB p65 translocation, primary screen, imaging, HUVEC, MLSMR starter and 10KST1 sets (AID 438;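 active means inhibition above 20% together with a positive visual image hit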;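 further: compound added about 3h40 before a 20 min TNFalpha stimulation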;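 on inhibition: signal is the nuclear over cytoplasmic p65 intensity ratio per well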); conditions: HUVEC TNFa-induced p65 nuclear translocation; cell count: measured here: nuclei count (cytotoxicity indicator), at 2.08 µM; inhibition: at 2 µM, stronger effect = higher value, 0% TNFa-plus-vehicle, 100% no-TNFa wells
# [2] = inhibitors of mutant huntingtin aggregation, primary screen, imaging, exon1htt(103Q)mCFP cells, high-content imaging (AID 483;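 active means visual image review flags a hit and inhibition of aggregation exceeds 20%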;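 further: compound exposure lasted 3 days before fixation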;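 on nuclei count: percent of the per-plate median nuclei count of sample wells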); conditions: exon1htt(103Q)mCFP cell line, aggregate imaging, at 2 µM; inhibition of aggregation: stronger effect = higher value; nuclei count: measured here: cell count, toxicity
# [3] = inhibitors of E-selectin induction by TNFa, primary screen, imaging, HUVEC, immunofluorescence, MLSMR starter and 10KST1 sets (AID 487;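 active means visually confirmed hit in the image check and inhibition above 20%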;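 on inhibition: signal is fraction of cell area covered by stained E-selectin grains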;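 on nuclei count: 100% = median nuclei count of all wells on the same plate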); conditions: HUVEC TNFalpha-induced E-selectin immunofluorescence imaging, at 2 µM; inhibition: stronger effect = higher value; nuclei count: measured here: cell number, toxicity
# [4] = target: Voltage-gated potassium channel subunit beta-2 (Rattus norvegicus) (UniProt P62483); test: KvBeta enzyme negative modulators, primary screen, biochemical, NADPH fluorescence (AID 622;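 active means fluorescence slope higher than the sample average by over 3 SD, cut at about -0.22 in these data, passing the limit was not always enough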;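 further: slope of raw intensity against log time taken from 70 to 1610 s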); conditions: recombinant KvBeta, 4-cyanobenzaldehyde reduction, at 10 µM, stronger effect = higher value
# Chain of Voltage-gated potassium channel subunit beta-2 (Rattus norvegicus) (P62483 whole entry, looked up): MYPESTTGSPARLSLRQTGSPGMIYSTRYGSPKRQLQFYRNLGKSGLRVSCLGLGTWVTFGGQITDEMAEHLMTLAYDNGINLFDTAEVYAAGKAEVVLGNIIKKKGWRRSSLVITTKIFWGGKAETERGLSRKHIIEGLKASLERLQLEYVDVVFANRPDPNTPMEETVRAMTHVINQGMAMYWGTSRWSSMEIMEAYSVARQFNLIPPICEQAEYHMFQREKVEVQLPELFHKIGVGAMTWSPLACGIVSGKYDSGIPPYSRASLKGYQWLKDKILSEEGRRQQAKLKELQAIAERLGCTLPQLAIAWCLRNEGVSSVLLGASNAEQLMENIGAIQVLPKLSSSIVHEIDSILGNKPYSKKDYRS
# [5] = target: Voltage-gated potassium channel subunit beta-2 (Rattus norvegicus) (UniProt P62483); test: KvBeta positive modulators, primary screen, biochemical, NADPH fluorescence (AID 623;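 active means NADPH fluorescence slope more negative than the mean of all samples by about 3 SD, 99.7% confidence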;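 further: fluorescence intensity change per second fitted from 20 to 320 s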); conditions: Recombinant KvBeta, NADPH fluorescence decrease slope, 10 min; at 10 µM; stronger effect = lower value
# [6] = target: Alpha-2C adrenergic receptor (Homo sapiens) (UniProt P18825); test: modulators of alpha2C/GIRK thallium flux, primary screen, cell-based, HEK293 alpha2C/GIRK1/2 (AID 624;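 active means fluorescence slope after compound addition differing from the mean of all screened samples at 99.7% confidence, in either direction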;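 further: slope of fluorescence ratio to pre-addition baseline per second over 15 to 24 s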); conditions: thallium flux BTC fluorescence, at 10 µM, actives lie on both sides
# Chain of Alpha-2C adrenergic receptor (Homo sapiens) (P18825 whole entry, looked up): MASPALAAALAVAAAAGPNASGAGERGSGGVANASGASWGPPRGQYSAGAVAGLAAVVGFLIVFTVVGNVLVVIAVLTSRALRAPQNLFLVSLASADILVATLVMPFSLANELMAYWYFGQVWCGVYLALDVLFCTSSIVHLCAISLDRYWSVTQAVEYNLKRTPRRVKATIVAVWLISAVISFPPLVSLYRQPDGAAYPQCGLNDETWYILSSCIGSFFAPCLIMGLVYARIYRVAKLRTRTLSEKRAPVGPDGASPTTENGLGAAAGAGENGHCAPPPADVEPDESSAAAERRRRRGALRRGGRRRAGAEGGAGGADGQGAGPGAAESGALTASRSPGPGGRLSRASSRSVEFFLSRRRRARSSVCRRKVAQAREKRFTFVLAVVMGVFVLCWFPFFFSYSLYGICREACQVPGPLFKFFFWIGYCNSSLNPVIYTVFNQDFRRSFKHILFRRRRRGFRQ
# [7] = inhibitors of Sendai virus-induced IRF3 signaling, primary screen, TLR/RLR signaling modifier project, cell-based, Sendai virus stimulus, luciferase, 10K MLSCN set (AID 602276); conditions: HEK293 RL24 IRF3 luciferase reporter, at 10 µM, stronger effect = higher value;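 further: firefly luciferase from ISG56 promoter only with Renilla not read in this screen; 0% = Sendai virus plus DMSO and 100% = medium plus DMSO without virus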
# [8] = inhibitors of poly I:C-induced TLR3 signaling, primary screen, cell-based, poly I:C stimulus, luciferase, 10K MLSCN set (AID 602277;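 active means inhibition of the reporter signal at or above 50%; inactive means inhibition below 50%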); conditions: HEK293-TLR3 RL24 IRF3 luciferase reporter, at 10 µM, stronger effect = higher value
Compound,cell count [1],inhibition [1],inhibition of aggregation [2],nuclei count [2] [%],inhibition [3],nuclei count [3] [%],fluorescence slope [4],NADPH fluorescence slope [5],slope [6],inhibition [7],inhibition [8]
Fc1ccccc1Cn1nnc2c(-n3ccnc3)ncnc21,573,-1.6% (inactive),-7.5% (inactive),103,-55.2% (inactive),106,-0.519 (inactive),3.6e-05 (inactive),0.00439 (inactive),-9.4% (inactive),-13.8% (inactive)
COc1cccc(Nc2cc(C)nc3ccccc23)c1,259,2.1% (inactive),11.8% (inactive),78.5,-1% (inactive),105,-0.412 (inactive),-6.3e-06 (inactive),0.00478 (inactive),-11.6% (inactive),99.5% (active)
CCOC(=O)c1cc2c(=O)n3cccc(C)c3nc2n(CC2CCCO2)c1=NC(C)=O (configuration not stated),435,28.2% (inactive),-1.4% (inactive),117,-17.2% (inactive),114,-0.295 (inactive),-2.5e-05 (inactive),0.00401 (inactive),3.59% (inactive),8.19% (inactive)
COc1ccc(-n2c(=O)[nH]cc(C(=O)Nc3ccc(NC(C)=O)cc3)c2=O)cc1,233,7% (inactive),22.1% (inactive),49.8,30.3% (inactive),85.4,-0.629 (inactive),9.9e-06 (inactive),0.0073 (inactive),9.68% (inactive),24.1% (inactive)
CCCCOC(=O)c1[nH]c2c(c1C)C(=O)CC(c1cc(OC)c(OC)c(OC)c1)C2 (configuration not stated),546,-1.7% (inactive),18.4% (inactive),79.6,-7.4% (inactive),104,-0.57 (inactive),-2.8e-05 (inactive),0.00591 (inactive),7.86% (inactive),-20.9% (inactive)
CC(=O)Nc1c(C(=O)C2CC2)oc2ccccc12,514,2.2% (inactive),-10.5% (inactive),102,-8.1% (inactive),117,-0.448 (inactive),-2.5e-05 (inactive),0.00698 (inactive),-3.28% (inactive),2.69% (inactive)
Cc1ccccc1Cc1c(C)nc2c(C(=O)N3CCN(Cc4ccc5c(c4)OCO5)CC3)cnn2c1C,631,-4.4% (inactive),19.5% (inactive),132,-11.8% (inactive),95.4,-0.415 (inactive),-1.3e-05 (inactive),0.00443 (inactive),10.8% (inactive),27.9% (inactive)
Cc1nnc(N(C)C(=O)Cc2ccc3c(c2)OCO3)s1,709,-6.1% (inactive),15.2% (inactive),107,6.8% (inactive),112,-0.55 (inactive),1.1e-05 (inactive),0.00419 (inactive),21.5% (inactive),39.7% (inactive)
COc1ccc(-c2nnnn2C)cc1S(=O)(=O)NCc1ccccc1,579,0.6% (inactive),7.2% (inactive),106,-49.3% (inactive),110,-0.415 (inactive),5.2e-06 (inactive),0.00442 (inactive),10.3% (inactive),4.79% (inactive)
O=C(NCc1ccco1)C(c1ccco1)N(C(=O)Cn1nnc2ccccc21)c1ccc2c(c1)CCC2 (configuration not stated),329,-8% (inactive),-0.5% (inactive),103,23.8% (inactive),104,-0.519 (inactive),-6.5e-06 (inactive),0.00472 (inactive),14.9% (inactive),21.8% (inactive)
Cc1ccc(C)c(S(=O)(=O)C(C#N)c2nc3ccccc3nc2N2CC(C)OC(C)C2)c1 (configuration not stated),358,-4.1% (inactive),-3.8% (inactive),103,-84.3% (inactive),125,-0.494 (inactive),-1.6e-06 (inactive),0.00382 (inactive),32.7% (inactive),2.87% (inactive)
CCOC(=O)c1ccc(N2C(=O)CC(NC3CCN(C(=O)c4ccc(F)cc4)CC3)C2=O)cc1 (configuration not stated),699,8.6% (inactive),7.9% (inactive),102,-30.3% (inactive),98.3,-0.416 (inactive),2.4e-05 (inactive),0.00425 (inactive),-1.5% (inactive),-3.21% (inactive)
CCOc1cc2[nH]c(=O)n(CCC(=O)NCCc3ccc(OC)c(OC)c3)c(=O)c2cc1OCC,313,-2.1% (inactive),-0.3% (inactive),103,-19.2% (inactive),122,-0.514 (inactive),2.8e-05 (inactive),0.00653 (inactive),8.69% (inactive),16.7% (inactive)
Cc1cc(=O)n2nc(N3CCCC(C(=O)N4CCc5ccccc54)C3)sc2n1 (configuration not stated),487,-7.5% (inactive),-1.6% (inactive),97,-54.6% (inactive),103,-0.324 (inactive),-6.9e-05 (inactive),0.00401 (inactive),18.4% (inactive),37.1% (inactive)
COc1cccc(-c2nc(CS(=O)(=O)CC(=O)N3CCc4ccccc4C3)c(C)o2)c1,813,-17.7% (inactive),-2% (inactive),93,-74.3% (inactive),117,-0.522 (inactive),-1.8e-05 (inactive),0.00747 (inactive),6.4% (inactive),16% (inactive)
O=C(Nc1ccccc1-c1ccccc1)NC1CCN(C(=O)N2CCOCC2)CC1,497,0% (inactive),-19.4% (inactive),113,6.6% (inactive),96.7,-0.5 (inactive),-4.4e-05 (inactive),0.00404 (inactive),13.4% (inactive),18.7% (inactive)
CCCc1nnc(NC(=O)CCC(=O)N2CCN(CCOc3ccc(C)cc3)CC2)s1,480,-5.6% (inactive),-0.2% (inactive),89.5,-2.3% (inactive),81.8,-0.379 (inactive),6e-06 (inactive),0.0036 (inactive),0.418% (inactive),10.9% (inactive)
C=CCn1c(C)cc(C(=O)CSc2nc3ccccc3o2)c1C,615,-8.9% (inactive),-16.3% (inactive),105,-58.1% (inactive),104,-0.595 (inactive),-5.9e-05 (inactive),0.00586 (inactive),-26.5% (inactive),-136% (inactive)
O=S1(=O)CC(N2CCOCC2)c2ccccc21 (configuration not stated),644,-0.2% (inactive),8.1% (inactive),95.1,-26.3% (inactive),112,-0.52 (inactive),-1.6e-05 (inactive),0.00437 (inactive),7.8% (inactive),12.8% (inactive)
O=C(Cc1ccccc1)Nc1ccc(CN2CCOCC2)cc1,451,-5.4% (inactive),-17.1% (inactive),104,-2.9% (inactive),107,-0.418 (inactive),-3.3e-05 (inactive),0.00462 (inactive),-34% (inactive),-71.3% (inactive)
CCn1c(C(=O)N2CCC(C(=O)NCc3ccc4c(c3)OCO4)CC2)cc2sccc21,505,-0.9% (inactive),-30.3% (inactive),75.4,-65.2% (inactive),120,-0.508 (inactive),-5.3e-05 (inactive),0.00644 (inactive),14.9% (inactive),-2.44% (inactive)
CCOC(=O)N1CCC(NC(=O)Cn2c3c(c(-c4ccccc4Cl)cc2=O)CCC3)CC1,528,-3.3% (inactive),4.5% (inactive),98.3,-105% (inactive),120,-0.54 (inactive),-2.2e-05 (inactive),0.00573 (inactive),9.23% (inactive),30.1% (inactive)
N#CC1=C(SCC(=O)c2cc3ccccc3oc2=O)NC(=O)C(C#N)C12CCCC2 (configuration not stated),639,-36.2% (inactive),14.2% (inactive),104,-47.7% (inactive),123,-0.493 (inactive),-5.2e-05 (inactive),0.00421 (inactive),23% (inactive),31.4% (inactive)
CC1Cc2ccccc2N1S(=O)(=O)c1ccc2c(c1)n(C)c(=O)c(=O)n2C (configuration not stated),339,6.6% (inactive),-25.5% (inactive),96.4,-21.1% (inactive),111,-0.43 (inactive),6.1e-06 (inactive),0.00562 (inactive),19.2% (inactive),17.1% (inactive)
CCOC(=O)c1ccc(NC(=O)CCc2nc(-c3cccc(C)c3)no2)cc1,387,12.6% (inactive),-10.1% (inactive),102,-1% (inactive),100,-0.565 (inactive),-6.8e-05 (inactive),0.00651 (inactive),-14.6% (inactive),-24% (inactive)
O=C(OCc1ccc2c(c1)OCO2)c1ccc(S(=O)(=O)N2CCCCC2)cc1,732,4.4% (inactive),-6.1% (inactive),102,83.3% (active),87.7,-0.415 (inactive),-5.1e-05 (inactive),0.00821 (inactive),7.08% (inactive),9.8% (inactive)
COC(=O)c1ccc(NC(=O)CN2CCCC2)cc1,612,-11.4% (inactive),13.1% (inactive),107,51.6% (inactive),141,-0.514 (inactive),-6.2e-05 (inactive),0.00467 (inactive),9.14% (inactive),7.68% (inactive)
